# Measured values: PubChem BioAssay AID624351 (Southern Research Specialized Biocontainment Screening …, 2012)
# The whole screen tested about 2,400 compounds, of which about 1,400 (58%) were called active.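 The calls were made as follows: active = inhibition of 30% or more at any tested dose; inconclusive = primary hits over the limit that were never retested; inactive = the rest.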 The set was probably picked from earlier hits. The list shows a part of the results.
# Experiment: ADP Hunter readout inhibition without MgcRacGAP – biochemical, coupled enzyme counter-screen, artefact control for MgcRacGAP inhibitor project, dose response (AID 624351);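 also: signal is the ADP detection kit reading of free GDP without any GAP enzyme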;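 as to inhibition: 0% = median positive control wells and 100% = median negative control wells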
# Settings: fluorescence, no MgcRacGAP; series mostly up to 80 µM; inhibition: at the top concentration
SMILES,inhibition,IC50
COc1ccc(NC2CCCN(C(=O)CCN3CCCC3=O)C2)cc1OC (stereo not drawn),28% (inactive),–
COc1ccc(CN2CCN(Cc3ccc(C(F)(F)F)cc3)CC2)cc1,23.6% (inactive),–
N/N=C(\Cc1cscn1)c1ccc(O)cc1O,–,67.8 µM (active)
Cc1cc(-c2n[nH]c(=S)n2/N=C/c2ccccc2[N+](=O)[O-])n[nH]1,–,83.5 µM (active)
O=C(O)c1cc(O)c2c(c1)[C@@H]([C@H]1c3cc(C(=O)O)cc(O)c3C(=O)c3c(O[C@@H]4O[C@H](CO)[C@@H](O)[C@H](O)[C@H]4O)cccc31)c1cccc(OC3O[C@H](CO)[C@@H](O)[C@H](O)[C@H]3O)c1C2=O (stereo partly drawn),-39.8% (inactive),–
Cc1c(N=Nc2ccc(O)cc2)c(=O)n(-c2ccccc2)n1C,–,19.5 µM (active)
CCOc1cc(/C=N/NC(=O)c2ccc(NC(=O)C3CC3)cc2)ccc1O,–,83.2 µM (active)
CCOC(=O)c1[nH]c2ccc(C)cc2c1N,–,27.2 µM (active)
C=CCOC(=O)c1cc(-c2ccc(/C=C3\C(=O)NC(=O)C(C#N)=C3C)o2)ccc1Cl,5.47% (inactive),–
COc1ccc(/C=N/n2c(-c3n[nH]c4c3CCC4)n[nH]c2=S)cc1OC,–,61.5 µM (active)
CN(C)c1ccc(-n2cccc2/C=C/[N+](=O)[O-])cc1,-0.44% (inactive),–
O=C(COc1ccccc1C(=O)N/N=C\c1ccc(O)c(O)c1)N/N=C/c1ccc(O)c(O)c1,–,28.8 µM (active)
COc1cc(/C=N/NC(=S)NC2CC3CCC2C3)ccc1O (stereo not drawn),–,55.3 µM (active)
CCCS(=O)(=O)N1CCN(CC2CC3C=CC2C3)CC1 (stereo not drawn),14.7% (inactive),–
Cc1cc2[nH]c3c4ccccc4nc(C)c3c2cc1C,15.7% (inactive),–
CCOc1cc(/C=N/NC(=O)c2ccc(=O)n(C)c2)ccc1O,–,60.4 µM (active)
Cc1ccccc1C1=C/C(=C(\SS/C(C(=O)c2ccc(OCC(=O)O)c(Cl)c2Cl)=C2\C=C(c3ccccc3C)SS2)C(=O)c2ccc(OCC(=O)O)c(Cl)c2Cl)SS1,7.13% (inactive),–
COc1ccc(/C=N/N=C2/NC(=O)C(CC(=O)O)S2)cc1OCc1ccc(Cl)cc1Cl (stereo not drawn),6.87% (inactive),–
Oc1ccc(/C=N/Nc2ccc(C(F)(F)F)cn2)c(O)c1,–,34.8 µM (active)
CCN(CC)c1ccc(/C=N/O)cc1,–,21.6 µM (active)
N#C/C(=C/c1ccc(N2CCCCCC2)o1)c1ccc(Cl)cc1,6.82% (inactive),–
ON=C1c2ccccc2-c2ccc(O)cc21,–,36.5 µM (active)
O=C1c2ccccc2C(=O)N1/N=C/c1ccc(O)c(O)c1,–,33.2 µM (active)
CCOc1ccc(C(=O)NC(=S)Nc2ccc(N3CCCCC3)cc2)cc1[N+](=O)[O-],20% (inactive),–
COc1cc2c[n+](C)c3c4ccccc4ccc3c2cc1OC,13% (inactive),–
Oc1ccc(N=Nc2ccccc2)cc1,–,78.2 µM (active)
Cc1ccc(C)c(-n2sc3ccc(F)cc3c2=O)c1,12.9% (inactive),–

SMILES,inhibition,IC50
CN(C)c1ccc(N=Cc2nc(-c3ccccc3)oc2OC(=O)c2cccc(Cl)c2)cc1,12.6% (inactive),–
O=C1C=C(Nc2ccc(O)cc2)C(=O)c2ccccc21,–,24.7 µM (active)
CN1/C(=C\C=N\NC(=O)c2ccc(O)cc2)C(C)(C)c2ccccc21,–,74.4 µM (active)
COc1ccc(NC2=NCCC2)cc1,17.6% (inactive),–
Cc1ccc(SCCN2CCN(Cc3ccccc3)CC2)cc1,16.9% (inactive),–
O=[N+]([O-])c1ccc(N2CCN(CCOCCO)CC2)c([N+](=O)[O-])c1,16% (inactive),–
Nc1ccccc1SSc1ccccc1N,-6.81% (inactive),–
COc1cc(/C=c2\sc3n(c2=O)CCCN=3)ccc1O,–,17.7 µM (active)
O=C(O)CCCNC(=O)/C=C/c1ccco1,-3.21% (inactive),–
CCOc1ccccc1Oc1cn[nH]c1-c1ccc(O)cc1O,–,33.8 µM (active)
O=C(/C=C/c1ccc(O)c(O)c1)NC(=O)c1ccccc1O,–,21.9 µM (active)
CN(C)c1nc(=NCc2cccs2)ss1,8.07% (inactive),–
Cc1ccc(NC(=O)CCNCc2ccco2)cc1S(=O)(=O)N(C)C,17.8% (inactive),–
COc1cc(C(C)=NNC(=O)c2ccncc2)ccc1O,–,36.8 µM (active)
C=CCn1c(SCC(=O)Nc2ccc(N(C)C)cc2)nnc1-c1cccc(C)c1,–,58.8 µM (active)
CSc1nc(=S)c2[nH]c(=S)[nH]c2[nH]1,13.2% (inactive),–
COCCCNCCCCOc1c(Cl)cc(C)cc1Br,18.9% (inactive),–
CCC(=O)Nc1ccc(Nc2ccccc2)cc1,–,55.9 µM (active)
O=C1C=CC(=O)N1c1ccc(Nc2ccccc2)cc1,–,34 µM (active)
COc1cc2[nH]c(=S)nc(Nc3ccc(NC(C)=O)cc3)c2cc1OC,4.2% (inactive),–
C[C@@H]1O[C@@H](OC[C@H]2O[C@@H](Oc3cc(O)c4c(=O)cc(-c5ccc(O)c(O)c5)oc4c3)[C@H](O)[C@@H](O)[C@@H]2O)[C@H](O)[C@H](O)[C@H]1O,–,46 µM (active)
OCCN(CCO)c1ccc2ccccc2c1,–,65 µM (active)
COc1cc(/C=C(\C#N)c2nc3ccccc3[nH]2)cc(OC)c1O,–,27.1 µM (active)
COc1ccc(NC2CCCN(C(=O)CCN3CCCO3)C2)cc1 (stereo not drawn),27.3% (inactive),–
CC(C)(c1ccccc1)c1ccc(OCC(O)CNC2CCN(Cc3ccccc3)CC2)cc1 (stereo not drawn),27.9% (inactive),–
COc1ccc2cc(CNCCOCCOCCNCc3ccc4cc(OC)ccc4c3)ccc2c1,8.48% (inactive),–
